Source: article PMC11006913
Substitutions are numbered along the chain they refer to.

Assays:
Experiment in all cases: PBM; 200 nM protein, PBS
Conditions in all cases: dsDNA, one strand shown
[1] = molecular target: NKX2-5 (Homo sapiens, UniProt P52952 125-210, R139K)
[2] = molecular target: T1, VENTX (Homo sapiens, UniProt O95231 78-163, R121Q)
T1 sequence: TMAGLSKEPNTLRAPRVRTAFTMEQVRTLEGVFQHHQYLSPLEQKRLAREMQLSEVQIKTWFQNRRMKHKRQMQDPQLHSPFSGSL

[3] = molecular target: T2, VENTX (Homo sapiens, UniProt O95231 78-163)
T2 sequence: T1 sequence with Q44R

[4] = molecular target: T3, VENTX (Homo sapiens, UniProt O95231 78-163, Y115F)
T3 sequence: T1 sequence with Y38F, Q44R

[5] = molecular target: MSX2 (Homo sapiens, UniProt P35548 130-214, R199I)
Sequence of MSX2 (Homo sapiens, UniProt P35548 130-214, R199I) (P35548 130-214 R199I): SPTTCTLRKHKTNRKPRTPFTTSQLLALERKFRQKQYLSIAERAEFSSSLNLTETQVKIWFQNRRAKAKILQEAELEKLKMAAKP

[6] = molecular target: ALX1 (Homo sapiens, UniProt Q15699 118-204, L144V)
Sequence of ALX1 (Homo sapiens, UniProt Q15699 118-204, L144V) (Q15699 118-204 L144V): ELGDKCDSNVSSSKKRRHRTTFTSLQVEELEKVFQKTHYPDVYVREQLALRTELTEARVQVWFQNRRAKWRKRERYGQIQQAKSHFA

[7] = molecular target: HOXD13 (Homo sapiens, UniProt P35453 263-343, T313R)
Sequence of HOXD13 (Homo sapiens, UniProt P35453 263-343, T313R) (P35453 263-343 T313R): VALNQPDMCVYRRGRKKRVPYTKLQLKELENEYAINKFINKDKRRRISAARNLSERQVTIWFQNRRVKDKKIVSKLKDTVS

[8] = molecular target: ALX1 (Homo sapiens, UniProt Q15699 118-204, L144R)
Sequence of ALX1 (Homo sapiens, UniProt Q15699 118-204, L144R) (Q15699 118-204 L144R): as the sequence (Q15699 118-204 L144V) above, with V27R counted along it

[9] = molecular target: HOXD13 (Homo sapiens, UniProt P35453 263-343)
Sequence of HOXD13 (Homo sapiens, UniProt P35453 263-343) (P35453 263-343): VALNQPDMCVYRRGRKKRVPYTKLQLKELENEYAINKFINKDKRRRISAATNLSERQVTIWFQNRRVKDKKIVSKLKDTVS

[10] = molecular target: MSX2 (Homo sapiens, UniProt P35548 130-214)
Sequence of MSX2 (Homo sapiens, UniProt P35548 130-214) (P35548 130-214): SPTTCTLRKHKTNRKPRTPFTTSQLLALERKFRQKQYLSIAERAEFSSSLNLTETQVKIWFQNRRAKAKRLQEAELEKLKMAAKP

[11] = molecular target: VAX1 (Homo sapiens, UniProt Q5SQQ9 86-172)
Sequence of VAX1 (Homo sapiens, UniProt Q5SQQ9 86-172) (Q5SQQ9 86-172): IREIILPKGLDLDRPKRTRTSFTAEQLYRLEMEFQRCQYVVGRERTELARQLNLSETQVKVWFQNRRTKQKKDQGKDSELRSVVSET

[12] = molecular target: HOXD13 (Homo sapiens, UniProt P35453 263-343, T313A)
Sequence of HOXD13 (Homo sapiens, UniProt P35453 263-343, T313A) (P35453 263-343 T313A): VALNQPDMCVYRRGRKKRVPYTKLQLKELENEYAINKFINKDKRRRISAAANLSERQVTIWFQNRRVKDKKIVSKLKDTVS

[13] = molecular target: MSX2 (Homo sapiens, UniProt P35548 130-214, F161Y)
Sequence of MSX2 (Homo sapiens, UniProt P35548 130-214, F161Y) (P35548 130-214 F161Y): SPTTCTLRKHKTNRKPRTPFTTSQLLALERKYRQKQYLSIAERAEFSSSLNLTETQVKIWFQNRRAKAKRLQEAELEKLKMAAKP

[14] = molecular target: VAX1 (Homo sapiens, UniProt Q5SQQ9 86-172, T142I)
Sequence of VAX1 (Homo sapiens, UniProt Q5SQQ9 86-172, T142I) (Q5SQQ9 86-172 T142I): as the sequence (Q5SQQ9 86-172) above, with T57I counted along it

[15] = molecular target: ALX1 (Homo sapiens, UniProt Q15699 118-204)
Sequence of ALX1 (Homo sapiens, UniProt Q15699 118-204) (Q15699 118-204): as the sequence (Q15699 118-204 L144V) above, with V27L counted along it

[16] = molecular target: VAX1 (Homo sapiens, UniProt Q5SQQ9 86-172, K157R)
Sequence of VAX1 (Homo sapiens, UniProt Q5SQQ9 86-172, K157R) (Q5SQQ9 86-172 K157R): as the sequence (Q5SQQ9 86-172) above, with K72R counted along it

[17] = molecular target: NKX2-5 (Homo sapiens, UniProt P52952 125-210)
Sequence of NKX2-5 (Homo sapiens, UniProt P52952 125-210) (P52952 125-210): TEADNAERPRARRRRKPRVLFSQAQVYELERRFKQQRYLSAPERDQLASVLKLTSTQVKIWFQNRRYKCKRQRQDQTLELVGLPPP

[18] = molecular target: T4, NKX2-4 (Homo sapiens, UniProt Q9H2Z4 175-261, P217L)
T4 sequence: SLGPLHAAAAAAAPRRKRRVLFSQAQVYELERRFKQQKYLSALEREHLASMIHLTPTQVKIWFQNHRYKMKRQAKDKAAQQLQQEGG

[19] = molecular target: T5, NKX2-4 (Homo sapiens, UniProt Q9H2Z4 175-261, T231S)
T5 sequence: T4 sequence with L43P, T57S

[20] = molecular target: T6, NKX2-4 (Homo sapiens, UniProt Q9H2Z4 175-261)
T6 sequence: T4 sequence with L43P

[21] = molecular target: T7, NKX2-4 (Homo sapiens, UniProt Q9H2Z4 175-261, R246Q)
T7 sequence: T4 sequence with L43P, R72Q

[22] = molecular target: T8, NKX2-6 (Homo sapiens, UniProt A6NCS4 118-204)
T8 sequence: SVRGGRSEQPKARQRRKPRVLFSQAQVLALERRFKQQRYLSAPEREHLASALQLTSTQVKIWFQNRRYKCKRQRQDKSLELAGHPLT

[23] = molecular target: T9, NKX2-6 (Homo sapiens, UniProt A6NCS4 118-204, F151L)
T9 sequence: T8 sequence with F34L

[24] = molecular target: T10, NKX2-6 (Homo sapiens, UniProt A6NCS4 118-204, R150C)
T10 sequence: T8 sequence with R33C

[25] = molecular target: NKX3-2 (Homo sapiens, UniProt P78367 192-278, P234S)
Sequence of NKX3-2 (Homo sapiens, UniProt P78367 192-278, P234S) (P78367 192-278 P234S): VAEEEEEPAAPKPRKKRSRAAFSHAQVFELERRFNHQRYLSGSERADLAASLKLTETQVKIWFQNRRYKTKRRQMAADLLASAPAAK

[26] = molecular target: NKX3-2 (Homo sapiens, UniProt P78367 192-278)
Sequence of NKX3-2 (Homo sapiens, UniProt P78367 192-278) (P78367 192-278): as the sequence (P78367 192-278 P234S) above, with S43P counted along it

[27] = molecular target: HOXB9 (Homo sapiens, UniProt P17482 171-250, T197M)
Sequence of HOXB9 (Homo sapiens, UniProt P17482 171-250, T197M) (P17482 171-250 T197M): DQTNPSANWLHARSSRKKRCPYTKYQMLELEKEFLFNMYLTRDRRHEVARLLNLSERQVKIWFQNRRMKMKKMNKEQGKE

[28] = molecular target: HOXB9 (Homo sapiens, UniProt P17482 171-250)
Sequence of HOXB9 (Homo sapiens, UniProt P17482 171-250) (P17482 171-250): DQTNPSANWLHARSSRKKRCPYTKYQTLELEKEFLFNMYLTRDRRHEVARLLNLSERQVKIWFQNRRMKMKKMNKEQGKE

[29] = molecular target: HOXB9 (Homo sapiens, UniProt P17482 171-250, R186Q)
Sequence of HOXB9 (Homo sapiens, UniProt P17482 171-250, R186Q) (P17482 171-250 R186Q): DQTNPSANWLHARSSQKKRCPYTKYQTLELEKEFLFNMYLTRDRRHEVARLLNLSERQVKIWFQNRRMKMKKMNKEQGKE

Sequence of NKX2-5 (Homo sapiens, UniProt P52952 125-210, R139K) (P52952 125-210 R139K): as the sequence (P52952 125-210) above, with R15K counted along it

CCGGTGGC was tested, and the binding signal [1] was 8.61 upbm affinity estimate (log intensity, higher = more binding, comparable within an allelic series), the binding signal [2] was 7.92 upbm affinity estimate (log intensity, higher = more binding, comparable within an allelic series) and the binding signal [3] was 8.15 upbm affinity estimate (log intensity, higher = more binding, comparable within an allelic series). For the same sequence, the binding signal [4] was 8 upbm affinity estimate (log intensity, higher = more binding, comparable within an allelic series), the binding signal [5] was 9.47 upbm affinity estimate (log intensity, higher = more binding, comparable within an allelic series) and the binding signal [6] was 6.52 upbm affinity estimate (log intensity, higher = more binding, comparable within an allelic series). The binding signal [7] was 9.44 upbm affinity estimate (log intensity, higher = more binding, comparable within an allelic series), the binding signal [8] was 6.41 upbm affinity estimate (log intensity, higher = more binding, comparable within an allelic series) and the binding signal [9] was 9.29 upbm affinity estimate (log intensity, higher = more binding, comparable within an allelic series). The binding signal [10] was 9.56 upbm affinity estimate (log intensity, higher = more binding, comparable within an allelic series), the binding signal [11] was 7.31 upbm affinity estimate (log intensity, higher = more binding, comparable within an allelic series) and the binding signal [12] was 9.43 upbm affinity estimate (log intensity, higher = more binding, comparable within an allelic series). The binding signal [13] was 9.58 upbm affinity estimate (log intensity, higher = more binding, comparable within an allelic series), the binding signal [14] was 7.45 upbm affinity estimate (log intensity, higher = more binding, comparable within an allelic series) and the binding signal [15] was 6.47 upbm affinity estimate (log intensity, higher = more binding, comparable within an allelic series). For the same sequence, the binding signal [16] was 7.27 upbm affinity estimate (log intensity, higher = more binding, comparable within an allelic series) and the binding signal [17] was 8.93 upbm affinity estimate (log intensity, higher = more binding, comparable within an allelic series).
For AGTCCGGG, the binding signal [1] was 9.14 upbm affinity estimate (log intensity, higher = more binding, comparable within an allelic series), the binding signal [18] was 9.61 upbm affinity estimate (log intensity, higher = more binding, comparable within an allelic series) and the binding signal [19] was 9.48 upbm affinity estimate (log intensity, higher = more binding, comparable within an allelic series). For the same sequence, the binding signal [20] was 9.52 upbm affinity estimate (log intensity, higher = more binding, comparable within an allelic series), the binding signal [21] was 9.63 upbm affinity estimate (log intensity, higher = more binding, comparable within an allelic series) and the binding signal [17] was 9.09 upbm affinity estimate (log intensity, higher = more binding, comparable within an allelic series).
In the case of CCTCTTAA, the binding signal [1] is reported as 12.3 upbm affinity estimate (log intensity, higher = more binding, comparable within an allelic series), the binding signal [18] is reported as 12.4 upbm affinity estimate (log intensity, higher = more binding, comparable within an allelic series) and the binding signal [19] is reported as 12.7 upbm affinity estimate (log intensity, higher = more binding, comparable within an allelic series). For the same sequence, the binding signal [20] was 12.3 upbm affinity estimate (log intensity, higher = more binding, comparable within an allelic series), the binding signal [22] was 13.4 upbm affinity estimate (log intensity, higher = more binding, comparable within an allelic series) and the binding signal [21] was 12.9 upbm affinity estimate (log intensity, higher = more binding, comparable within an allelic series). The binding signal [23] was 10.5 upbm affinity estimate (log intensity, higher = more binding, comparable within an allelic series) and the binding signal [17] was 12.3 upbm affinity estimate (log intensity, higher = more binding, comparable within an allelic series).
For CACTTCAG, the binding signal [1] was 12.4 upbm affinity estimate (log intensity, higher = more binding, comparable within an allelic series), the binding signal [18] was 12.6 upbm affinity estimate (log intensity, higher = more binding, comparable within an allelic series) and the binding signal [19] was 12.9 upbm affinity estimate (log intensity, higher = more binding, comparable within an allelic series). For the same sequence, the binding signal [20] was 12.4 upbm affinity estimate (log intensity, higher = more binding, comparable within an allelic series), the binding signal [22] was 13.4 upbm affinity estimate (log intensity, higher = more binding, comparable within an allelic series) and the binding signal [21] was 13.1 upbm affinity estimate (log intensity, higher = more binding, comparable within an allelic series). For the same sequence, the binding signal [23] was 10.8 upbm affinity estimate (log intensity, higher = more binding, comparable within an allelic series) and the binding signal [17] was 12.3 upbm affinity estimate (log intensity, higher = more binding, comparable within an allelic series).
With AAGTGGAC the binding signal [1] was 12.5 upbm affinity estimate (log intensity, higher = more binding, comparable within an allelic series), the binding signal [18] was 12.4 upbm affinity estimate (log intensity, higher = more binding, comparable within an allelic series) and the binding signal [19] was 12.9 upbm affinity estimate (log intensity, higher = more binding, comparable within an allelic series). For the same sequence, the binding signal [24] was 11.8 upbm affinity estimate (log intensity, higher = more binding, comparable within an allelic series), the binding signal [22] was 13.4 upbm affinity estimate (log intensity, higher = more binding, comparable within an allelic series) and the binding signal [23] was 10.4 upbm affinity estimate (log intensity, higher = more binding, comparable within an allelic series). For the same sequence, the binding signal [25] was 12.7 upbm affinity estimate (log intensity, higher = more binding, comparable within an allelic series), the binding signal [17] was 12.4 upbm affinity estimate (log intensity, higher = more binding, comparable within an allelic series) and the binding signal [26] was 12.8 upbm affinity estimate (log intensity, higher = more binding, comparable within an allelic series).
For CACTTGAA, the binding signal [1] was 13.2 upbm affinity estimate (log intensity, higher = more binding, comparable within an allelic series), the binding signal [18] was 12.8 upbm affinity estimate (log intensity, higher = more binding, comparable within an allelic series) and the binding signal [19] was 13.3 upbm affinity estimate (log intensity, higher = more binding, comparable within an allelic series). For the same sequence, the binding signal [20] was 12.7 upbm affinity estimate (log intensity, higher = more binding, comparable within an allelic series), the binding signal [24] was 12.2 upbm affinity estimate (log intensity, higher = more binding, comparable within an allelic series) and the binding signal [22] was 13.9 upbm affinity estimate (log intensity, higher = more binding, comparable within an allelic series). For the same sequence, the binding signal [21] was 13.5 upbm affinity estimate (log intensity, higher = more binding, comparable within an allelic series), the binding signal [23] was 11.4 upbm affinity estimate (log intensity, higher = more binding, comparable within an allelic series) and the binding signal [17] was 13.2 upbm affinity estimate (log intensity, higher = more binding, comparable within an allelic series).
With CCAGCCAG the binding signal [1] was 8.68 upbm affinity estimate (log intensity, higher = more binding, comparable within an allelic series), the binding signal [27] was 8.47 upbm affinity estimate (log intensity, higher = more binding, comparable within an allelic series) and the binding signal [28] was 8.34 upbm affinity estimate (log intensity, higher = more binding, comparable within an allelic series). For the same sequence, the binding signal [7] was 9.41 upbm affinity estimate (log intensity, higher = more binding, comparable within an allelic series), the binding signal [9] was 9.59 upbm affinity estimate (log intensity, higher = more binding, comparable within an allelic series) and the binding signal [12] was 9.56 upbm affinity estimate (log intensity, higher = more binding, comparable within an allelic series). The binding signal [29] was 8.39 upbm affinity estimate (log intensity, higher = more binding, comparable within an allelic series) and the binding signal [17] was 8.64 upbm affinity estimate (log intensity, higher = more binding, comparable within an allelic series).
